CYP2C9 inh – blockers of cytochrome P450 2C9 activity – biochemical, luminescence, ADME assay, primary screen; CYP2C9 Supersomes, luciferin-H conversion; inhibition, % at 5 µM; 96,000 compounds, 20% hits; AID 777, 2007;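 active means blocking of liver enzyme CYP2C9 beyond about 50% at 5 µM, limit read from the data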
CYP2C9 activ – human CYP2C9 activators, primary screen, biochemical, luminescence; Cytochrome P450 2C9 (Homo sapiens), P11712; recombinant CYP2C9, luciferin-H conversion; stronger effect = higher value; factor 1 = untreated enzyme, 0 = blocked; activation factor at 5 µM; 96,000 compounds, 1.4% hits; AID 1024, 2008;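 active means activation factor of 2 or more for CYP2C9 at a 5 µM dose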;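 further: 0 = sulfaphenazole-blocked wells and 1 = vehicle-only wells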
CYP2C19 act – human CYP2C19 activators, primary screen, biochemical, luminescence; Cytochrome P450 2C19 (Homo sapiens), P33261; recombinant CYP2C19, luciferin-H EGE luminescence; stronger effect = higher value; 0 = fully inhibited enzyme, 1 = untreated enzyme; activation factor at 5 µM; 96,000 tested, under 10 active; AID 1025, 2008;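 active means activation factor of at least 2 at 5 µM in the primary screen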;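 further: 0 = wells with 2.5 mM tranylcypromine and 1 = vehicle-only wells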
CYP2C19 inh – blockers of cytochrome P450 2C19 activity – biochemical, luminescence, ADME assay, primary screen | P33261 | CYP2C19 Supersomes, luciferin-H EGE luminescence, 30 min | inhibition, % at 5 µM | 96,000 compounds, 21% hits;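 active means CYP2C19 inhibition above a set limit at 5 µM in the primary screen, cut at about 50% in these data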;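 further: plate controls were negative control wells for no effect and 2.5 mM tranylcypromine positive control for full effect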
PLAP activator – PLAP enzyme activators, biochemical, luminescence, HTS. purified PLAP enzyme, luminescent substrate read-out; stronger effect = higher value. activation fold at 20 µM. Alkaline phosphatase, placental type (Homo sapiens), P05187. 96,000 compounds, 1.2% hits; in the data active means activation fold above about 2
Target sequence (P05187 whole entry, looked up): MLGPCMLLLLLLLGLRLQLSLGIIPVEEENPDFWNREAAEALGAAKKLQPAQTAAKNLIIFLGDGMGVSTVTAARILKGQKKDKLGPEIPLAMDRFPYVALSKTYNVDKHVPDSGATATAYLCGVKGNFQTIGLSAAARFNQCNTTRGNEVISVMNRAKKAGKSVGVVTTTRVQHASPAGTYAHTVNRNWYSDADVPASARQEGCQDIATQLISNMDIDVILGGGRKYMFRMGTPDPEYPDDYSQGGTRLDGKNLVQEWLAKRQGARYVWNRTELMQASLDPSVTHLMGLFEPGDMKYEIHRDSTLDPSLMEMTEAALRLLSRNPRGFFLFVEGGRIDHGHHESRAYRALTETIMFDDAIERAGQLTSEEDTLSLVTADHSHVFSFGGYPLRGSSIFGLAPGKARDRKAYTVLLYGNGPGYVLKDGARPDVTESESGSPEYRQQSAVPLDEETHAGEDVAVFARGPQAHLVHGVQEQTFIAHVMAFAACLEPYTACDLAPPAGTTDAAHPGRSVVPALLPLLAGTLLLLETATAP
* hit, by the source's call. Hits are enriched below; roughly 31% of the tested compounds scored in any of these assays.

SMILES | CYP2C9 inh | CYP2C9 activ | CYP2C19 act | CYP2C19 inh | PLAP activator
COC(=O)c1ccccc1NC(=O)CSc1nnc(CNS(=O)(=O)c2ccc(C)cc2)n1C | 94.0* | 0.1 | 0.5 | 51.9* | 1.1
O=S(=O)(NC1CC1)c1ccc(S(=O)(=O)N2CCCC3(CCCCC3)C2)cc1 | 48.9 | 0.5 | 0.7 | 26.1 | 0.8
O=C(CNS(=O)(=O)c1ccc(F)cc1)Nc1ccc(C(F)(F)F)cc1 | 55.0* | 0.4 | 0.4 | 64.6* | 0.9
N/C(=N\OC(=O)C1CCCCC1)c1cccnc1 | -1.9 | 1 | 0.9 | 7.3 | 1
Cc1cccc(-n2c(SCC(=O)Nc3nnc(C)s3)nnc2-c2ccoc2C)c1 | 23.3 | 0.8 | 0.8 | 23.7 | 1.4
CCOC(=O)c1c(C)nc2c(C#N)cnn2c1C | -7.2 | 1.1 | 0.4 | 62.7* | 1
CCc1ccc2[nH]c(=O)c(CN(CCCN3CCOCC3)C(=O)Nc3ccc(F)cc3)cc2c1 | 43.5 | 0.6 | 0.4 | 55.3* | 1.7
Cn1c(=NC(=O)CN2C(=O)C3CC=CCC3C2=O)sc2ccccc21 (stereo unspecified) | 34.1 | 0.7 | 0.7 | 34.1 | 1.3
CC(C)C(C(=O)Nc1ccc2c(c1)OCO2)N1C(=O)c2ccccc2C1=O (stereo unspecified) | 52.4* | 0.5 | 0.5 | 49.0 | 1.1
Nc1cc(C(=O)OCC(=O)NCC2CCCO2)ccc1Cl (stereo unspecified) | 21.8 | 0.8 | 0.4 | 56.3* | 1
O=C(Cc1ccccc1)NCC(=O)OCC(=O)c1ccc(OC(=O)c2ccccc2)cc1 | 15.4 | 0.8 | 1 | 1.4 | 1
CC(C)(C)n1nnnc1C(c1cccs1)N(Cc1cccnc1)Cc1ccccc1Cl (stereo unspecified) | 92.1* | 0.1 | 0 | 95.9* | 1.8
CCOC(=O)c1ccc(NC(=O)Nc2ccc(F)cc2)cc1 | 66.0* | 0.3 | 0.8 | 21.5 | 0.9
CCC(=O)N1CCn2c1nc1ccccc12 | 19.1 | 0.8 | 1 | -3.0 | 0.9
COc1ccc(CCNC(=O)c2c(-c3ccccc3)noc2C)cc1OC | 85.6* | 0.1 | 0.1 | 89.7* | 1.5
O=C(CN(Cc1ccccc1F)C(=O)c1ccco1)NCc1ccc(F)cc1 | -20.5 | 1.2 | 0.6 | 36.8 | 0.9
CC(C)CC(C(=O)Nc1oc(-c2ccco2)c(-c2ccco2)c1C#N)N1C(=O)c2ccccc2C1=O (stereo unspecified) | 97.8* | 0 | 0.3 | 69.4* | 1.3
Cn1c(CNc2cccc(Cl)c2)nnc1SCC(=O)OC1CCCCC1 | 81.3* | 0.2 | 0.2 | 78.9* | 1.5
N#Cc1c2n(c3c(=O)n(Cc4ccc(Cl)cc4)cnc13)CCCCC2 | 99.9* | 0 | 0 | 99.3* | 1.5
Nn1c(SCC(=O)Nc2ccc3c(c2)OCO3)nnc1C1CCCCC1 | 39.7 | 0.6 | 0.9 | 14.4 | 0.7
O=S(=O)(Nc1ccc(N2CCOCC2)cc1)c1ccc2ccccc2c1 | 46.0 | 0.5 | 0.1 | 92.3* | 1.3
C=CCn1c(SCc2nc3ccccc3nc2C)nnc1-c1ccoc1C | -38.7 | 1.4 | 0 | 95.2* | 1.2
CCOC(=O)C(C(=O)Nc1cccc(C)n1)C1CCCCC1 (stereo unspecified) | 82.3* | 0.2 | 0.2 | 80.4* | 1.2
COCCCN1CN(S(=O)(=O)c2ccc(Cl)cc2)c2nc3ccccc3nc21 | 99.4* | 0 | 0 | 98.3* | 1.5
COn1c(SCc2ccc(C)cc2C)nc2ccccc2c1=O | 93.3* | 0.1 | 0.3 | 73.0* | 1
SMILES | CYP2C9 inh | CYP2C9 activ | CYP2C19 act | CYP2C19 inh | PLAP activator
COc1ccc(CC(=O)N2CCN(c3ccccn3)CC2)cc1OC | 7.0 | 0.9 | 0.5 | 51.9* | 1
CCc1cccc(OCCCCNCCO)c1 | -12.2 | 1.1 | 1.1 | -7.5 | 0.9
Cc1cc(NC(=O)CS(=O)(=O)c2cn(Cc3ccc(F)cc3)c3ccccc23)no1 | 47.6 | 0.5 | 0.8 | 18.1 | 0.8
CC(=O)C1=C(C)NC(SCc2cccc([N+](=O)[O-])c2)=C(C#N)C1c1ccco1 (stereo unspecified) | 83.5* | 0.2 | 0 | 100.0* | 0.8
Cc1nc(-c2ccccc2)sc1C(=O)CSc1ccc(Br)cc1 | 85.1* | 0.1 | 0.9 | 13.4 | 0.8
CCCn1cc(SCC(=O)NCc2ccc3c(c2)OCO3)c2ccccc21 | 41.9 | 0.6 | 0.7 | 28.5 | 0.9
O=C(c1ccccn1)N(Cc1cc2ccccc2[nH]c1=O)C1CCCCC1 | 40.6 | 0.6 | 1 | -3.4 | 1.1
Cc1cccc(-c2noc(Cc3ccccc3)n2)c1 | 0.6 | 1 | 1 | -0.8 | 0.9
Cc1nc2ccccc2c2oc(C(=O)Nc3ccc4c(c3)OCCO4)cc12 | 4.4 | 1 | 1 | -1.5 | 0.9
O=C(COC(=O)c1cc(S(=O)(=O)N2CCc3ccccc3C2)ccc1Cl)NCc1ccco1 | 66.3* | 0.3 | 0.6 | 40.5 | 1.1
Cc1ccc2c(c1)nnn2C1CCN(CC(=O)N2CCN(c3ccc(F)cc3)CC2)CC1 | 27.5 | 0.7 | 0.6 | 40.3 | 1.7
CC(NC(=O)CSc1ncnc2nc[nH]c12)c1ccccc1 (stereo unspecified) | 93.5* | 0.1 | 0.8 | 22.6 | 1.4
CCCc1cc(C(=O)Nc2cccnc2)no1 | 24.4 | 0.8 | 0.9 | 14.0 | 1
COc1ccc(CNC(=O)CN(Cc2ccc(Cl)cc2)S(=O)(=O)c2ccccc2)cc1 | 34.4 | 0.7 | 0.6 | 42.1 | 0.6
O=C(Cc1coc(-c2ccc(F)cc2)n1)NC1CCCCC1 | 60.2* | 0.4 | 0.5 | 51.0* | 0.9
C=CCSc1nnc(NC(=O)CSc2nnc(C)s2)s1 | 28.4 | 0.7 | 0.8 | 18.0 | 0.8
CC(C)NC(=O)C1CCN(Cc2cnn(-c3ccccc3)c2-n2cccc2)CC1 | -7.1 | 1.1 | 1.2 | -15.7 | 1.5
COc1ccc(CN(C(=O)c2ccco2)c2ccc(C)cc2)cc1OC | 63.3* | 0.4 | 0.3 | 65.4* | 1.6
Cc1nn(-c2ccc(F)cc2)c(Cl)c1/C=C(\CCC(=O)O)c1nc2ccccc2s1 | 17.2 | 0.8 | 0.9 | 5.5 | 1.5
COc1cc(CNn2nnnc2N)ccc1OCc1c(Cl)cccc1Cl | 19.3 | 0.8 | 0.4 | 62.2* | 0.8
O=C(NCC1CC1)C1CCCN(S(=O)(=O)c2ccc(-n3cnnn3)cc2)C1 (stereo unspecified) | 7.5 | 0.9 | 1.1 | -7.9 | 1
COc1ccc(/C=N/NC(=O)c2cccc([N+](=O)[O-])c2)cc1OC(=O)c1ccc(C)cc1 | 53.8* | 0.5 | 0.6 | 35.8 | 1
O=S(=O)(Nc1ccc2c(c1)OCCO2)c1ccc(Br)s1 | 96.2* | 0 | 0 | 98.5* | 0.9
c1ccc(CCc2ccccc2-c2nc(-c3ccccn3)no2)cc1 | 19.1 | 0.8 | 0.9 | 9.5 | 0.8
CC(C)OC(=O)c1cc2ccccc2oc1=O | -1.7 | 1 | 0.9 | 6.7 | 1.1

Assay outcomes from PubChem BioAssay.
